Screening data: PubChem, National Center for Advancing Translational Sciences (NCATS)
KDM5B inhibitor – KDM5B demethylase inhibition. Potency, µM (doses to about 57.7 µM), actives largely listed as inhibitors. KDM5B demethylase, FDH-coupled NADH fluorescence (FDH is formaldehyde dehydrogenase). 220,000 compounds, 2.6% hits. Q9UGL1; active means well fitted inhibition curve with a large enough effect; further: 0% is about no effect; nearly all actives have a fitted effect of over 70% in size
Target sequence (Q9UGL1 whole entry, looked up): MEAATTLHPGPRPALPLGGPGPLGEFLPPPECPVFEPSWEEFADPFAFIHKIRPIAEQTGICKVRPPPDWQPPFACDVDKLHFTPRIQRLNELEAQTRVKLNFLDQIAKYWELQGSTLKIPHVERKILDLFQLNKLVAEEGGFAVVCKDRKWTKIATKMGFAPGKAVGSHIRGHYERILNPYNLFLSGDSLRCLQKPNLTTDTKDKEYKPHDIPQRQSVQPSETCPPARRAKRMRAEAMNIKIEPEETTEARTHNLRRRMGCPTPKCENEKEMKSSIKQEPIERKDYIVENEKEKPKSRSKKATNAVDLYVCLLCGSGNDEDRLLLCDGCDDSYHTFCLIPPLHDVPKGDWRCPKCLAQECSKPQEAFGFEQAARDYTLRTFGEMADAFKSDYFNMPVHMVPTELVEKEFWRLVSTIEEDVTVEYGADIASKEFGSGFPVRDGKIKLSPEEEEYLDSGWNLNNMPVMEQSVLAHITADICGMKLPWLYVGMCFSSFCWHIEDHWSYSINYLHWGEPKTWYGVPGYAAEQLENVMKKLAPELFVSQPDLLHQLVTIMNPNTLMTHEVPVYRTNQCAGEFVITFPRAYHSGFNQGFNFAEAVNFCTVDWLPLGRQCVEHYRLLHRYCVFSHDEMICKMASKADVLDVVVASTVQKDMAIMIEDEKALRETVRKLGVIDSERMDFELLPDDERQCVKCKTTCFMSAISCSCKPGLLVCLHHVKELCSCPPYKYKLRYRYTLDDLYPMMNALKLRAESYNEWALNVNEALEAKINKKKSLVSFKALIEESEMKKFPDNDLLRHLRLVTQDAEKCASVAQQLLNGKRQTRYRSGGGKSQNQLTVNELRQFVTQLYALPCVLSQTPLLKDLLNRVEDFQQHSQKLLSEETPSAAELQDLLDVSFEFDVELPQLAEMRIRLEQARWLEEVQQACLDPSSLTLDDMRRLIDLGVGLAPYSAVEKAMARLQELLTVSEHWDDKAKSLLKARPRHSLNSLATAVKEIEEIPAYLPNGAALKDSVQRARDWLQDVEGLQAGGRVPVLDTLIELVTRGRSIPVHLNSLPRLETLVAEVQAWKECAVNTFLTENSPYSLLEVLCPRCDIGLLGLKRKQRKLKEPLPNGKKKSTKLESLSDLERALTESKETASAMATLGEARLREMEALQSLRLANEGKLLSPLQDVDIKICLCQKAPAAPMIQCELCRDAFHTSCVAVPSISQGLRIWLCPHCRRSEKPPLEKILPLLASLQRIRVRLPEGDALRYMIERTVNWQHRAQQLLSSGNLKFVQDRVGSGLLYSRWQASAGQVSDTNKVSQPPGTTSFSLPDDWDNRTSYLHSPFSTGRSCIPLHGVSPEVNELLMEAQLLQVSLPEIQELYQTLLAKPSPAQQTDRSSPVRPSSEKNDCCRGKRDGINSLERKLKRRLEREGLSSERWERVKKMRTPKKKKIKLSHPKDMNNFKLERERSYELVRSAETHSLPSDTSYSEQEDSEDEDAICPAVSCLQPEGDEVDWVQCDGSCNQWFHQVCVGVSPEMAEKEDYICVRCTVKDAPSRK
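Measured: NADH fluorescence change, 30 min, RT. System: KDM5BΔAP 200 nM final, H3K4me3 peptide, α-KG, Fe(II), ascorbate, NAD⁺ plus FDH, pH 7.5 HEPES. Compounds: titrated, 10 min pre-incubation with enzyme.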
The depositor's hits bear a star; i = inactive; [ ] = remark or other dose. The sample as a whole holds a higher share of hits than the screen did. Potency means the concentration at half of the fitted maximal effect.

SMILES	KDM5B inhibitor
Cn1ncc(N2CCOC(CCNC(=O)c3cccnn3)C2)cc1=O (stereo not drawn)	i
CN(C)c1cccc(C(=O)N2CCC3(CC2)N=C(c2cccc(Br)c2)NO3)c1	32µM*
COc1cccc(-c2cccc(C(=O)O)c2)c1	i
Cc1ccc(CNc2nc(N)c([N+](=O)[O-])c(Nc3ccc(Cl)cc3)n2)cc1	i
COc1ccc(Nc2cnc3ccc(-c4ccccc4OC)nn23)cc1	i
CN(C)C(=O)c1cc(-c2ccccc2F)cc2c1OCCN2Cc1cccnc1	i
CCN(CC)C(=O)Oc1ccc2c(=O)c(-c3ccc(OC)cc3)c(C(F)(F)F)oc2c1	i
CC(=O)Nc1ccc(CN2CC(N(C)c3ccccc3C)C2)cc1	i
O=C(O)/C=C/c1cccc(I)c1	i
CC1(COc2ccccc2)COc2ccc(C(=O)N3CCOCC3)cc2N1 (stereo not drawn)	i
O=C(OCC(=O)N(/N=C/c1ccccc1)c1cccc(C(F)(F)F)c1)c1cc(Cl)ccc1[N+](=O)[O-]	i
Cc1cccc(N/C=C/C(=O)C(F)(F)F)c1	i
O=C(NCC1CCC1)c1ccccc1Nc1ccccc1	i
O=C(c1c[nH]c2ccccc12)N1CCC2(CC1)CN(c1ccncn1)CC2CO (stereo not drawn)	i
COc1ccc(Cn2c(CCC(=O)Nc3cccc(Cl)c3)nc3cccnc32)cc1	i
CC(NC(=O)/C=C/c1ccc(Cl)cc1)c1ccc(NC(N)=O)cc1 (stereo not drawn)	i
Cc1cccn2c(=O)c(C(=O)NCc3ccccc3Cl)c(O)nc12	i
COc1ccc(C(CNC(=O)CN2CCN(C(C)=O)CC2)c2c[nH]c3ccccc23)cc1 (stereo not drawn)	i
c1ccc(-c2noc(-c3cncnc3NCc3ccco3)n2)cc1	i
CCOC(=O)C1C(=O)C=C(c2cccs2)CC1c1ccc(CC)cc1 (stereo not drawn)	i
Cc1cc(C(=O)OC(C)C(=O)Nc2ccccc2F)c(C)o1 (stereo not drawn)	i
Cc1ccc(CNC(=O)Cn2nc3ccc(SC(C)(C)C)nn3c2=O)cc1	i
COc1ccc(Cl)cc1NC(=O)[C@H]1C[C@@H]2CCCN2[C@]12C(=O)Nc1c(Cl)cc(C)cc12	i
COc1ccccc1-c1nc2nccc(-c3ccccc3)n2n1	i
O=C(CCC[C@H]1NC[C@@H]2C[C@H]1CN(Cc1ccccc1)C2)NCc1ccccn1	i
SMILES	KDM5B inhibitor
Cn1ccc2c(C(=O)NCc3cccnc3)nc(-c3ccc(CO)cc3)cc21	i
COCCCNC(=O)c1ccc2c(c1)n(Cc1cccc(F)c1)c(=O)c1ccnn12	28µM*
COC(=O)c1[nH]c(C)c(/C(O)=C2\C(=O)C(=O)N(CCCn3ccnc3)C2c2ccccc2F)c1C (stereo not drawn)	i
CCCNC(=O)Cc1csc2nc(C)c(-c3cc(C)n(-c4ccc(C(C)C)cc4)n3)c(=O)n12	28µM*
O=c1c2cc(-c3cccs3)nn2ccn1CC(O)c1cccc(Cl)c1 (stereo not drawn)	20µM*
CCCNc1c(NC(=O)Nc2cc(Cl)ccc2C)c(=O)oc2ccccc12	i
O=C(CCC1CCCN(S(=O)(=O)c2ccccc2)C1)NCc1ccc(Cl)cc1 (stereo not drawn)	i
O=C(NCc1cccc(F)c1)C1CCCN(C(=O)N2CCOc3ccccc32)C1 (stereo not drawn)	i
Cc1occc1-c1nnc(SC(C(=O)N2CCCC2)c2ccccc2)n1-c1ccccc1 (stereo not drawn)	i
Cc1ccccc1CN1CCCC12Cc1ccccc1CNC2=O (stereo not drawn)	i
COC(=O)c1cn(-c2ccccc2)nc1-c1ccc(OC)c(OC)c1	i
COc1ccc(N(Cc2cccs2)C(=O)Cn2nnc(-c3cccc(F)c3)n2)cc1	i
CCn1nccc1C(=O)N1CCC(Cc2ccc(C(N)=O)cc2)CC1	i
Cc1noc(C)c1-c1cc2c(c(-c3cccc(O)c3)c1)C(=O)N(C)C2	i
Clc1ccc(-c2nnc([C@H]3CCN(C4CCCCC4)C3)o2)cc1	25µM*
CC(C)c1cc(C(=O)N2CC[C@H](N3CCOCC3)[C@H](CCCO)C2)nc(N)n1	i
Cc1cccc(S(=O)(=O)Nc2cccn3nc(C4CCC4)nc23)c1	i
CC(C)Cn1nc(C(=O)NN2C(=O)NC(c3ccccc3)(c3ccccc3)C2=O)c2ccccc2c1=O	i
CC(C)c1ccc(N2C(=O)[C@@H]3C[C@@H](NC(=O)C4CCN(c5nccc(C(F)(F)F)n5)CC4)CCN3C2=O)cc1	28µM*
Cc1nc2ccc(C(=O)NC(C)c3ccccc3)cc2nc1C (stereo not drawn)	i
O=[S+]1([O-])NCC2(CCCN(Cc3cccc(C(F)(F)F)c3)C2)Oc2ncccc21 (stereo not drawn)	i
COc1cccc(NC(=O)C2CCCN(C(=O)c3ccc(OC)c4ccccc34)C2)c1 (stereo not drawn)	i
O=C(CSc1nnnn1C1CCCC1)NCc1ccc(CN2CCOCC2)cc1	i
N#Cc1ccc(NC(=O)Cn2c(=O)c3c(ncn3Cc3ccccc3)n(Cc3ccccc3)c2=O)cc1	i
CC(C)Cc1cc(CNC(=O)Nc2nnc(C(C)(C)C)s2)on1	i
SMILES	KDM5B inhibitor
Cc1ccc(C)c(-n2nc(-c3c(C)nc4scc(CC(=O)N5CCOCC5)n4c3=O)cc2C)c1	28µM*
CC(C)(C)OC(=O)N1CCC(NC(=O)c2nc(-c3ccccc3)c3ccccn23)CC1	79µM*
Cc1cc(=O)oc2cc(OC(=O)CCCOc3ccccc3)ccc12	i
CN(C)CC(=O)N1CCN(C(=O)C=C(C2CC2)C2CC2)CC1	i
COC(=O)CNC(=O)Cn1ccc2cc(Cl)ccc21	i
O=C(Nc1ccc(F)cc1)c1c[nH]c2cccnc12	i
CN1CC2(CCCN(Cc3cc4ccccc4o3)C2)OC1=O (stereo not drawn)	i
CCc1noc(-c2ccn3c(CNC(=O)Cc4cccc(OC)c4)nnc3c2)n1	22µM*
O=C(/C=C/c1ccc(F)cc1)c1ccc(O)cc1	i
CN(c1ccc(F)cc1)C1CN(C(=O)OC(C)(C)C)C1	i
O=C1/C(=C/c2ccc(Br)cc2F)Cc2ccccc21	i
Cc1cc(N2CCC3(CCC(=O)N(CC4CCCO4)C3)CC2)nc(N)n1 (stereo not drawn)	i
Cc1ccc(-c2nc(C(=O)N3CCN(c4cccc(C)c4)CC3)no2)cc1	i
COc1cccc(CN2CCc3nn(C)c(=O)n3CC2)c1OC	i
CCn1nccc1C(=O)NCCn1ccn2nc(-c3ccc(C)c(C)c3)cc2c1=O	35µM*
O=C1CO[C@H]2CN(c3nccc(C(F)(F)F)n3)C[C@H]2N1Cc1ccc(F)cc1	i
O=C1c2cc(N3CCOCC3)nc(-c3cnc4[nH]ccc4c3)c2CN1CC(F)(F)F	32µM*
COc1ccc(Cl)cc1CNC(=O)c1scnc1C	i
C=CCOC(=O)C1=C(C)N=C2SC=C(CC(=O)N3CCCC3)N2C1c1ccc(OC)cc1OC (stereo not drawn)	28µM*
COc1cccc(Oc2coc3cc(OCc4ccccc4F)ccc3c2=O)c1	i
N#CC1CCN(C(=O)c2nc(-c3cccnc3)c3cnccn23)CC1	i
Cn1cc(CC(=O)N2CCCc3ncc(C(=O)Nc4cccc(F)c4)cc32)c2ccccc21	32µM*
Cc1noc(C)c1-c1cc(-c2ccc(CO)cc2)cn2cncc12	35µM*
COc1ccc(C(C)=O)cc1COC(=O)CCc1ccc2c(c1)OCO2	i
